Drawing on PubChem BioAssay (EPA / NIEHS), this text covers outcome and AC50 for 22 compounds.

Molecules are shown by their SMILES. Results filed as inconclusive are left out. Activity calls are given as the source filed them. The calls were made as follows, unless noted: active = hit-call score of the fitted dose curve at least 0.9, where 1 is the maximum; inactive = score below 0.9.

The nature of assay [1]: VALA_TUBHUV_Agonist_CellCount: Viability Assessment in the VALA Sciences human Umbilical Vein Endothelial Tubule Formation (TUBHUV) Agonism Assay (AID 2284309; active = hit-call score of the fitted dose curve at least 0.9, where 1 is the maximum). In a few lines: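 Viability endpoint by fluorescent imaging of fixed nuclear/CD31-stained HUVEC–HDF co-cultures. Readout is cell count, fitted upward against 0.1% DMSO. Compound exposure was 72 h in 10 ng/ml VEGF, after 3-day co-culture priming.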

A short description of assay [2]: VALA_TUBIPS_Antagonist_TubuleLength: VALA Sciences human iPS-derived Endothelial Tubule Formation (TUBIPS) Antagonist Assay (AID 2284313; active = hit-call score of the fitted dose curve at least 0.9, where 1 is the maximum). An outline of the steps:
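Tubule length was quantified by high-content imaging of CD31- and nuclear-stained cells, with 0.1% DMSO as neutral and 100 uM suramin as inhibition control. Compounds were applied for 3 days, in 10 ng/ml VEGF, to cultures pre-grown 3 days.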

The nature of assay [3]: VALA_TUBHUV_Antagonist_TubuleLength: VALA Sciences human Umbilical Vein Endothelial Tubule Formation (TUBHUV) Antagonism Assay (AID 2284325; active = hit-call score of the fitted dose curve at least 0.9, where 1 is the maximum). In a few lines: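 Tubule length was imaged via CD31 immunofluorescence after a further 3-day compound exposure in 10 ng/ml VEGF, following 3-day pre-culture of HUVEC with HDF at 1:3. Vehicle 0.1% DMSO; suramin (100 uM) inhibition control.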

Assay [4] in a line: TAMU_PeakParms_SingleDonor1434_Asystole: Texas A&M University (TAMU) 1.5-hr Human Induced Pluripotent Stem Cell (iPSC)-derived Cardiomyocytes Calcium (Ca+2) Flux Assay for Cardiotoxicity: Asystole (quiescence of beating) (AID 2284328; active = hit-call score of the fitted dose curve at least 0.9, where 1 is the maximum). An outline of the steps: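 Donor 1434 iPSC-cardiomyocytes exposed 90 min at 37C, 5% CO2, to 0.2, 1, 10 and 100 uM in 0.5% DMSO. Ca2+ dye fluorescence gave average peak frequency; POD is EC95, a 95% beat-rate drop versus controls.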

Assay [5] has as its system Brachyury (BRA) Protein Expression, Deisenroth Lab, TBXT (gene 6862). The assay can be described thus: CCTE_Deisenroth_DEVTOX-GLR_legacy_Bra: (Legacy) CCTE's DevTox GLR-Endo Assay Evaluation of Brachyury (BRA) Protein Expression, Deisenroth Lab (AID 2284329). An outline of the steps:
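Readout: percent Bra+ cells by high-content fluorescence imaging, Bra+ meaning mean intensity 5x BMAD over pluripotent control median. RUES2-GLR cells dosed twice over 48 h differentiation; DMSO-control median subtracted before concentration-response fitting.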

Assay [6] in a line: CCTE_Deisenroth_DEVTOX-GLR_legacy_CellCount: (Legacy) Viability Assessment in CCTE's DevTox GLR-Endo Assay, Deisenroth Lab (AID 2284331). Particulars: actives raise or lower the signal. An outline of the steps:
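Viability is taken from imaged nuclei counts in fixed RUES2-GLR cultures after 48 h of differentiation under two 24 h-spaced chemical exposures, 10 concentrations from 1 nM to 200 uM, gain or loss versus DMSO baseline.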

Assay [7] is described as follows: IUF_NPC2-5_cytotoxicity_120hr: Cytotoxicity Assessment at 120 hours in the Leibniz Research Institute for Environmental Medicine (IUF) Neural Progenitor Cell Migration and Differentiation Assay (NPC2-5) (AID 2284307; active = hit-call score of the fitted dose curve at least 0.9, where 1 is the maximum). An outline of the steps:
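Membrane-integrity loss measured as LDH activity in medium supernatant via resazurin-to-resorufin fluorescence after 120 h exposure. hNPC spheres from GW 16-19 fetal cortex differentiated on poly-D-lysine/laminin, 37C, medium half-refreshed day 3; seven concentrations, DMSO max 0.1%.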

Assay [8] is described as follows: IUF_NPC2-5_cell_number_120hr: Cell Number Assessment at 120 hours in the Leibniz Research Institute for Environmental Medicine (IUF) Neural Progenitor Cell Migration and Differentiation Assay (NPC2-5) (AID 2284308).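 Also: count of Hoechst-stained nuclei in migration zone around plated human neural progenitor spheres.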 An outline of the steps: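 Counting of all Hoechst-stained nuclei in the migration area at 120 h, versus DMSO control. Primary hNPC spheres differentiated on poly-D-lysine/laminin in N2 medium at 37C, dosed from day 0 (7 concentrations, DMSO ≤0.1%), half-refed day 3.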

Assay [9] is described as follows: VALA_TUBIPS_Agonist_TubuleLength: VALA Sciences human iPS-derived Endothelial Tubule Formation (TUBIPS) Agonism Assay (AID 2284311; active = hit-call score of the fitted dose curve at least 0.9, where 1 is the maximum). In a few lines:
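Agonist-mode readout is the gain in imaged tubule length versus DMSO baseline. It was measured by fluorescence high-content imaging 72 h after dosing human iPSC-derived endothelial cells.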

The nature of assay [10]: IUF_NPC2-5_viability_120hr: Viability Assessment at 120 hours in the Leibniz Research Institute for Environmental Medicine (IUF) Neural Progenitor Cell Migration and Differentiation Assay (NPC2-5) (AID 2284312). In a few lines:
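Human fetal neural progenitor spheres (0.3 mm) plated on poly-D-lysine/laminin in N2 differentiation medium, exposed 120 h with half-medium refresh at day 3. Viability by alamar blue resazurin fluorescence; 7 concentrations, DMSO max 0.1%.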

Assay [11] in a line: VALA_MIGHUV2_CellCount: Viability Assessment in the VALA Sciences human Umbilical Vein Endothelial Cell Migration (MIGHUV) Assay, Area of Scratch Wound after Recovery (AID 2284314; active = hit-call score of the fitted dose curve at least 0.9, where 1 is the maximum). An outline of the steps:
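Viability read-out: Hoechst-stained nuclei counted by fluorescence imaging after a 24 h recovery period in fixed, scratched HUVEC plates. Compound was dosed within 30 min of scratching at six concentrations (triplicate); DMSO at 0.1 % served as baseline.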

Assay [12] is described as follows: VALA_MIGHUV2_WoundArea: VALA Sciences human Umbilical Vein Endothelial Cell Migration (MIGHUV) Assay, Area of Scratch Wound after Recovery (AID 2284316; active = hit-call score of the fitted dose curve at least 0.9, where 1 is the maximum). In a few lines: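 Wound-area endpoint read by fluorescence imaging of Hoechst-stained nuclei after a 24 h recovery period following scratch of HUVEC monolayers (9000 cells/well). Chemicals dosed within 30 min post-scratch, triplicate 6-point series, 0.1% DMSO vehicle; Cytochalasin D positive control.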

Assay [13] can be described thus: CCTE_Deisenroth_5AR_NBTE_donor: CCTE's 5alpha-reductase NanoBRET Target Engagement Assay […], Deisenroth Lab (AID 2284319). Particulars: actives raise or lower the signal. An outline of the steps: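 SRD5A2-NanoLuc, HEK293T, 20 h expression. Chemical 10 nM - 29.9 uM, 8 conc, duplicate; 3 h preincubation + 2 h testosterone tracer. Nano-Glo substrate plus extracellular NanoLuc inhibitor; donor lum 460 nm. DMSO baseline, bidirectional fit.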

The nature of assay [14]: CCTE_Deisenroth_5AR_NBTE_acceptor: CCTE's 5alpha-reductase NanoBRET Target Engagement Assay - Autofluorescence Screen, Deisenroth Lab (AID 2284321). Particulars: actives raise or lower the signal. In a few lines: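 Acceptor-channel fluorescence flags artifacts, with excitation fixed at 460 nm. Nominal 100 uM chemical samples were read in triplicate runs, and signal changes were fitted in both directions relative to DMSO.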

Another assay has as its system SRD5A2 (gene 6716). As to the kind of experiment: CCTE_Deisenroth_5AR_NBTE_ratio: CCTE's 5alpha-reductase NanoBRET Target Engagement Assay - Ratio, Deisenroth Lab (AID 2284322). Particulars: actives raise or lower the signal. An outline of the steps: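 SRD5A2-NanoLuc HEK293T; cmpd 10 nM-29.9 uM, 3 h preinc + testosterone tracer 2 h; NanoBRET ratio 650/460; bidirectional fit vs DMSO.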

Assay [15] can be described thus: IUF_NPC1_cytotoxicity_72hr: Cytotoxicity Assessment at 72 hours in the Leibniz Research Institute for Environmental Medicine (IUF) Neural Progenitor Cell Proliferation Assay (NPC1) (AID 2284332; active = hit-call score of the fitted dose curve at least 0.9, where 1 is the maximum;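 also: rising LDH signal means more cytotoxicity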). In a few lines:
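Readout is fluorescence from LDH-dependent resazurin conversion, sampled from culture medium after compound contact lasting 72 h. Each well holds one 0.25-0.35 mm human progenitor sphere kept at 37C, 5% CO2 with EGF and FGF.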

Assay [16] is described as follows: VALA_TUBHUV_Antagonist_CellCount: Viability Assessment in the VALA Sciences human Umbilical Vein Endothelial Tubule Formation (TUBHUV) Antagonism Assay (AID 2284310; active = hit-call score of the fitted dose curve at least 0.9, where 1 is the maximum). An outline of the steps: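 Read-out is imaged cell count after nuclear and CD31 staining, fitted against 0.1% DMSO vehicle. Compounds were added for 3 days, in 10 ng/ml VEGF assay medium, to HUVEC–HDF co-cultures pre-grown 3 days.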

Assay [17] is described as follows: CCTE_Mundy_HCI_iCellGluta_NOG_NeuriteLength: CCTE's Neurite Outgrowth Assay in iCellGluta cells for Neurite Length, Mundy Lab (AID 2284318; active = hit-call score of the fitted dose curve at least 0.9, where 1 is the maximum). In a few lines:
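Automated high-content imaging of betaIII-tubulin (Alexa Fluor-488) and Hoechst-stained cells gave neurite length, normalized to the DMSO baseline.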

The nature of assay [18]: VALA_MIGHUV1_ScratchOnly_CellCount: Viability Assessment in the VALA Sciences human Umbilical Vein Endothelial Cell Migration (MIGHUV) Assay, Scratch Wound Inhibited Recovery (AID 2284327; active = hit-call score of the fitted dose curve at least 0.9, where 1 is the maximum). An outline of the steps: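 Hoechst-stained nuclei in the scratch wound were counted by high-content imaging after a 24 h recovery period. Scratched HUVEC monolayers received 6-point concentration series, triplicate, in 0.1% DMSO, fit against DMSO.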

A further assay concerns IYD (gene 389434). The assay can be described thus: CCTE_GLTED_hIYD: CCTE's human Iodotyrosine Deiodinase (xIYD) Inhibition Assay, Great Lakes Toxicology and Ecology Division (GLTED) Lab (AID 2284317; active = hit-call score of the fitted dose curve at least 0.9, where 1 is the maximum;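 also: cell-free human IYD enzyme made in baculovirus insect cells; iodide freed from monoiodotyrosine measured by cerium arsenite color change at 420 nm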). An outline of the steps: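 Iodide liberated from monoiodotyrosine by baculovirus-expressed human IYD over 3 h was determined colorimetrically (Sandell-Kolthoff, 420 nm) after Dowex separation; inhibition is loss of signal versus DMSO.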

As for `CCCc1cc(=O)[nH]c(=S)[nH]1`, the call in assay [1], in assay [2], in assay [3], in [4], in [5] and in [6] was inactive.

`OC[C@@H](O)[C@@H](O)[C@H](O)[C@H](O)CO`: the compound was classed as inactive in [7], in [8], in [1], in assay [9], in [10] and in assay [2]. Besides, the outcome (in [11]; in assay [12]; in assay [13]; in assay [14]; in the assay with SRD5A2 (gene 6716); in assay [15]) was inactive.

Turning to `COc1cccc2c1C(=O)c1c(O)c3c(c(O)c1C2=O)C[C@@](O)(C(=O)CO)C[C@@H]3O[C@H]1C[C@H](N)[C@H](O)[C@H](C)O1`, the AC50 in [5] is 7.41 µM (active); in assay [6] it was 0.00843 µM (active).

For `CCOc1ccc2c(c1)C(C)=CC(C)(C)N2`, the result in [4] was inactive.

`Cc1cc(NC(=O)C(=O)O)cc(C)c1Oc1ccc(O)c2c1CCC2`: the AC50 in [1] was 91.7 µM (active); in assay [16], 81.2 µM (active). The call in assay [2] was inactive.

Regarding `CCCCOC(=O)CCCCCCCCC(=O)OCCCC`, the result (in assay [13]; in [14]; in the assay with SRD5A2 (gene 6716)) was inactive.

On to `C[Si]1(C)O[Si](C)(C)O[Si](C)(C)O[Si](C)(C)O1`, for which the outcome in assay [7], in [8], in assay [10], in [17] and in assay [15] was inactive.

As for `COc1ccc(C)cc1N`, the call (in [13]; in assay [14]; in the assay with SRD5A2 (gene 6716)) was inactive.

As for `CC=Cc1ccc(O)c(OC)c1`, the compound was classed as inactive (in assay [13]; in assay [14]; with SRD5A2 (gene 6716)).

Regarding `Oc1ccc2ccccc2c1N=Nc1ccccc1`, the result (in assay [1]; in [11]; in [12]; in assay [13]; in assay [14]; in the assay on SRD5A2 (gene 6716)) was inactive. Further, the outcome in assay [18] was inactive.

`O=C(O)CCCCC(=O)O`: the outcome in assay [4] was inactive.

Consider `O=c1c(O)c(-c2ccc(O)c(O)c2)oc2cc(O)cc(O)c12`, for which the compound was classed as inactive (in [1]; in assay [2]; with SRD5A2 (gene 6716)). Moreover, the results for the AC50 in [13] and in assay [14] were 26.7 µM (active) and 23.3 µM (active), respectively.

`C1CCC(SSC2CCCCC2)CC1`: the outcome (in assay [13]; in assay [14]; in the assay on SRD5A2 (gene 6716)) was inactive.

As for `COc1ccc2c(c1)c(CC(=O)O)c(C)n2C(=O)c1ccc(Cl)cc1`, the AC50 is 5.9 µM (active) in assay [5] and 10.2 µM (active) in assay [6].

For the compound `CCCCC(CC)COC(=O)CC(C(=O)OCC(CC)CCCC)S(=O)(=O)O` (stereo not drawn), the AC50 in [1] is 7.22 µM (active); in assay [11] it was 50 µM (active); with IYD (gene 389434) it was 41.5 µM (active); in assay [13], 62.2 µM (active); with SRD5A2 (gene 6716) it was 75.3 µM (active); in assay [3] it was 73 µM (active). Also, the half-maximal activity concentration (AC50) in assay [18] is 78.2 µM (active). The compound was called inactive in [9], in [2] and in assay [12].

`CC1=C(/C=C/C(C)=C/C=C/C(C)=C/CO)C(C)(C)CCC1`: the values for the AC50 in assay [5] and in assay [6] were 67.5 µM (active) and 34.6 µM (active), respectively.

Turning to `COC(=O)c1ccc(O)cc1`, the outcome in assay [1], in [16], in [2], in assay [3] and in [4] was inactive.

On to `CCCCCCCCCCC`, for which the outcome (in assay [13]; in assay [14]; in the assay with SRD5A2 (gene 6716)) was inactive.

With `COc1cc(-c2nc(NC(=O)c3cc4cc(C)cc(C)c4n3CC(=O)O)sc2CCC2CCCCC2)c(OC)cc1Cl`, the outcome in assay [13] and in assay [14] was inactive. Also, in the assay with SRD5A2 (gene 6716), the AC50 was 26.3 µM (active).

Turning to `O=c1[nH]cc(F)c(=O)[nH]1`, the outcome in assay [4] was inactive. Moreover, the results for the AC50 in [5] and in [6] were 16.5 µM (active) and 5.95 µM (active), respectively.

As for `CC(=O)Oc1ccccc1C(=O)O`, the compound was called inactive in assay [7], in assay [8], in assay [10], in [17], in [4] and in [6]. For the same compound, the compound was classed as inactive in [15].

As for `COc1cc(S(=O)(=O)O)c(C)cc1N=Nc1c(O)ccc2cc(S(=O)(=O)O)ccc12`, the AC50 was 154 µM (active) in the assay on IYD (gene 389434), 24.8 µM (active) in assay [13] and 60.2 µM (active) in the assay on SRD5A2 (gene 6716). The result in [14] was inactive.
